Assay results: PubChem BioAssay AID1159580 (chemical genetic matrix, 2015)
In all, about 5,500 compounds went through this assay and about 2,000 (36%) were called active. Another 18% or so got no clear call; they are omitted. Some of the results follow. A number with no mark means an inactive call. Cut-off read from the data, not from the text of the source: active = normalized growth mostly below about 0.91 (no sharp cut-off); inconclusive = no clear call, values can overlap the other calls; inactive = mostly above about 0.92.

Experiment: chemical genetic growth profiling, strain panel (AID 1159580);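 note: tested at 20 µM; growth read once vehicle control cultures reached saturation at 30 °C; 1 = growth at the plate median or of vehicle wells; lower values mean less growth of the strain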
Conditions: growth OD

In the case of `CCOP(=S)(OCC)SCn1c(=O)oc2cc(Cl)ccc21`, the normalized growth (S. cerevisiae deletion strains, locus YJR043C, strain POL32, hits give low values) is reported as 1.01, the normalized growth (S. cerevisiae deletion strains, locus YJR075W, strain HOC1, hits give low values) is reported as 0.995 and the normalized growth (S. cerevisiae deletion strains, locus YKL009W, strain mrt4, hits give low values) is reported as 0.98. The normalized growth (S. cerevisiae deletion strains, locus YKL068W, hits give low values) was 1, the normalized growth (S. cerevisiae deletion strains, locus YKL085W, strain MDH1 (second series), hits give low values) was 0.989 and the normalized growth (S. cerevisiae deletion strains, locus YKL085W, strain MDH1, hits give low values) was 0.989. The normalized growth (S. cerevisiae deletion strains, locus YKL160W, strain elf1, hits give low values) was 0.968, the normalized growth (S. cerevisiae deletion strains, locus YKL190W, strain CNB1, hits give low values) was 1.01 and the normalized growth (S. cerevisiae deletion strains, locus YKR001C, strain vps1, hits give low values) was 0.982. For the same compound, the normalized growth (S. cerevisiae deletion strains, locus YKR026C, strain gcn3, hits give low values) was 0.947, the normalized growth (S. cerevisiae deletion strains, locus YKR091W, strain srl3, hits give low values) was 0.963 and the normalized growth (S. cerevisiae deletion strains, locus YLL001W, strain dnm1, hits give low values) was 0.967. For the same compound, the normalized growth (S. cerevisiae deletion strains, locus YLL026W, hits give low values) was 0.954, the normalized growth (S. cerevisiae deletion strains, locus YLL041C, strain sdh2, hits give low values) was 0.954 and the normalized growth (S. cerevisiae deletion strains, locus YLR027C, strain aat2, hits give low values) was 0.954. For the same compound, the normalized growth (S. cerevisiae deletion strains, locus YLR039C, strain RIC1, hits give low values) was 0.97, the normalized growth (S. cerevisiae deletion strains, locus YLR058C, strain SHM2, hits give low values) was 1 and the normalized growth (S. cerevisiae deletion strains, locus YLR102C, strain apc9, hits give low values) was 0.995. For the same compound, the normalized growth (S. cerevisiae deletion strains, locus YLR221C, strain rsa3, hits give low values) was 0.964, the normalized growth (S. cerevisiae deletion strains, locus YLR258W, strain gsy2, hits give low values) was 0.93 and the normalized growth (S. cerevisiae deletion strains, locus YLR262C, strain YPT6 (second series), hits give low values) was 0.8 (active). For the same compound, the normalized growth (S. cerevisiae deletion strains, locus YLR262C, strain YPT6, hits give low values) was 0.969, the normalized growth (S. cerevisiae deletion strains, locus YLR268W, strain sec22, hits give low values) was 0.987 and the normalized growth (S. cerevisiae deletion strains, locus YLR320W, strain mms22, hits give low values) was 0.942. It also gave a normalized growth (S. cerevisiae deletion strains, locus YLR330W, strain CHS5, hits give low values) of 0.985, a normalized growth (S. cerevisiae deletion strains, locus YLR342W, strain FKS1 (second series), hits give low values) of 1.05 and a normalized growth (S. cerevisiae deletion strains, locus YLR342W, strain FKS1, hits give low values) of 0.93. For the same compound, the normalized growth (S. cerevisiae deletion strains, locus YLR357W, strain rsc2, hits give low values) was 0.949, the normalized growth (S. cerevisiae deletion strains, locus YLR370C, strain arc18, hits give low values) was 0.962 and the normalized growth (S. cerevisiae deletion strains, locus YLR371W, strain rom2, hits give low values) was 1. It also gave a normalized growth (S. cerevisiae deletion strains, locus YLR384C, strain iki3, hits give low values) of 0.971, a normalized growth (S. cerevisiae deletion strains, locus YLR418C, strain cdc73, hits give low values) of 0.97 and a normalized growth (S. cerevisiae deletion strains, locus YML016C, strain PPZ1, hits give low values) of 0.996. The normalized growth (S. cerevisiae deletion strains, locus YML032C, strain rad52, hits give low values) was 0.998, the normalized growth (S. cerevisiae deletion strains, locus YML120C, strain ndi1, hits give low values) was 0.965 and the normalized growth (S. cerevisiae deletion strains, locus YML124C, strain tub3, hits give low values) was 0.991. For the same compound, the normalized growth (S. cerevisiae deletion strains, locus YMR058W, strain fet3, hits give low values) was 0.966, the normalized growth (S. cerevisiae deletion strains, locus YMR078C, strain ctf18, hits give low values) was 0.989 and the normalized growth (S. cerevisiae deletion strains, locus YMR125W, strain sto1, hits give low values) was 0.961. It also gave a normalized growth (S. cerevisiae deletion strains, locus YMR129W, hits give low values) of 0.949, a normalized growth (S. cerevisiae deletion strains, locus YMR205C, strain PFK2, hits give low values) of 0.895 and a normalized growth (S. cerevisiae deletion strains, locus YMR223W, strain ubp8, hits give low values) of 0.998. The normalized growth (S. cerevisiae deletion strains, locus YMR231W, strain pep5, hits give low values) was 0.973, the normalized growth (S. cerevisiae deletion strains, locus YMR263W, strain SAP30, hits give low values) was 1 and the normalized growth (S. cerevisiae deletion strains, locus YMR307W, strain GAS1, hits give low values) was 1.03. For the same compound, the normalized growth (S. cerevisiae deletion strains, locus YNL067W, strain RPL9B, hits give low values) was 0.993, the normalized growth (S. cerevisiae deletion strains, locus YNL071W, strain lat1, hits give low values) was 0.91 (active) and the normalized growth (S. cerevisiae deletion strains, locus YNL128W, strain TEP1, hits give low values) was 0.989. The normalized growth (S. cerevisiae deletion strains, locus YNL153C, strain GIM3, hits give low values) was 0.994, the normalized growth (S. cerevisiae deletion strains, locus YNL209W, strain ssb2, hits give low values) was 0.983 and the normalized growth (S. cerevisiae deletion strains, locus YNL233W, strain BNI4, hits give low values) was 0.995. It also gave a normalized growth (S. cerevisiae deletion strains, locus YNL248C, strain rpa49, hits give low values) of 0.966, a normalized growth (S. cerevisiae deletion strains, locus YNL250W, strain rad50, hits give low values) of 0.993 and a normalized growth (S. cerevisiae deletion strains, locus YNL271C, strain bni1, hits give low values) of 0.992. It also gave a normalized growth (S. cerevisiae deletion strains, locus YNL298W, strain CLA4, hits give low values) of 0.997, a normalized growth (S. cerevisiae deletion strains, locus YNL307C, strain MCK1, hits give low values) of 0.991 and a normalized growth (S. cerevisiae deletion strains, locus YNL322C, strain KRE1 (second series), hits give low values) of 0.958. It also gave a normalized growth (S. cerevisiae deletion strains, locus YNL322C, strain KRE1, hits give low values) of 1, a normalized growth (S. cerevisiae deletion strains, locus YNR049C, strain mso1, hits give low values) of 0.961 and a normalized growth (S. cerevisiae deletion strains, locus YNR052C, strain pop2, hits give low values) of 0.992. The normalized growth (S. cerevisiae deletion strains, locus YOL006C, strain TOP1, hits give low values) was 0.981, the normalized growth (S. cerevisiae deletion strains, locus YOL012C, strain htz1) was 1.68 and the normalized growth (S. cerevisiae deletion strains, locus YOL147C, strain pex11, hits give low values) was 0.996. For the same compound, the normalized growth (S. cerevisiae deletion strains, locus YOR001W, strain rrp6, hits give low values) was 0.969, the normalized growth (S. cerevisiae deletion strains, locus YOR061W, strain CKA2, hits give low values) was 0.985 and the normalized growth (S. cerevisiae deletion strains, locus YOR069W, strain VPS5, hits give low values) was 1. It also gave a normalized growth (S. cerevisiae deletion strains, locus YOR070C, strain gyp1, hits give low values) of 0.961, a normalized growth (S. cerevisiae deletion strains, locus YOR080W, strain dia2, hits give low values) of 0.961 and a normalized growth (S. cerevisiae deletion strains, locus YOR083W, strain WHI5, hits give low values) of 0.961. The normalized growth (S. cerevisiae deletion strains, locus YOR106W, strain vam3, hits give low values) was 0.963, the normalized growth (S. cerevisiae deletion strains, locus YOR136W, strain idh2, hits give low values) was 0.999 and the normalized growth (S. cerevisiae deletion strains, locus YOR144C, strain elg1, hits give low values) was 0.982. It also gave a normalized growth (S. cerevisiae deletion strains, locus YOR184W, strain ser1, hits give low values) of 0.978, a normalized growth (S. cerevisiae deletion strains, locus YOR265W, strain rbl2, hits give low values) of 0.952 and a normalized growth (S. cerevisiae deletion strains, locus YOR270C, strain vph1, hits give low values) of 0.963. The normalized growth (S. cerevisiae deletion strains, locus YOR290C, strain snf2, hits give low values) was 0.963, the normalized growth (S. cerevisiae deletion strains, locus YOR316C, strain cot1, hits give low values) was 0.991 and the normalized growth (S. cerevisiae deletion strains, locus YPL051W, strain arl3, hits give low values) was 0.953. The normalized growth (S. cerevisiae deletion strains, locus YPL055C, strain LGE1, hits give low values) was 0.981, the normalized growth (S. cerevisiae deletion strains, locus YPL078C, strain atp4, hits give low values) was 0.962 and the normalized growth (S. cerevisiae deletion strains, locus YPL106C, strain sse1, hits give low values) was 0.994. For the same compound, the normalized growth (S. cerevisiae deletion strains, locus YPL240C, strain hsp82, hits give low values) was 0.948, the normalized growth (S. cerevisiae deletion strains, locus YPL241C, strain CIN2, hits give low values) was 0.994 and the normalized growth (S. cerevisiae deletion strains, locus YPR119W, strain clb2, hits give low values) was 0.99. It also gave a normalized growth (S. cerevisiae deletion strains, locus YPR141C, strain kar3, hits give low values) of 0.993, a normalized growth (S. cerevisiae deletion strains, locus YPR163C, strain tif3, hits give low values) of 0.993 and a normalized growth (S. cerevisiae deletion strains, locus YPR167C, strain met16, hits give low values) of 0.984. It also gave a normalized growth (S. cerevisiae deletion strains, strain wtn01, hits give low values) of 0.99 and a normalized growth (S. cerevisiae strains, strain wild type, hits give low values) of 0.993.
